MARV entry inh – qHTS for inhibitors of binding or entry into cells for Marburg Virus | AID 540276, 2011 | Marburg virus pseudotyped entry inhibition, cell reporter | Potency, µM (top dose mostly 37.8 µM), inactives show at the top dose activity change, negative = inhibition, most hits filed as inhibitors | actives 1.8% (n = 300,000); calls by dose curve; tested in HEK293 cells; further: potency means the concentration at half of the fitted maximal effect
FMDV antiviral – High Throughput Screening for Foot and Mouth Disease Virus Antivirals; FMDV antiviral cell-based qHTS; Potency, µM (titrated, usually from 57.9 µM), inactives show at the highest dose activity change, negative = inhibition, hits mostly inhibitors; actives 1.2% (n = 410,000); AID 1159524, 2015; calls by dose curve; tested in HEK293T cells; further: read-out not given here; potency means the concentration at half of the fitted maximal effect; nearly all actives have a fitted effect of over 45% in size
Vaccinia mCherry – qHTS for Stage-Specific Inhibitors of Vaccinia Orthopoxvirus: mCherry Reporter Primary qHTS; Vaccinia virus mCherry reporter infection, fluorescence; Potency, µM (highest dose often 36.5 µM), without a hit: at the top dose activity change, negative = inhibition, actives largely listed as inhibitors; actives 0.63% (n = 310,000); AID 720579, 2013; calls by dose curve; tested in A549 cells; further: potency means the concentration at half of the fitted maximal effect; nearly all actives have a fitted effect of over 35% in size
Vaccinia Venus – qHTS for Stage-Specific Inhibitors of Vaccinia Orthopoxvirus: Venus Reporter Primary qHTS. AID 720580, 2013. actives 0.46% (n = 330,000). Vaccinia virus Venus reporter expression, fluorescence. Potency, µM (titrated, usually from 36.5 µM), for inactives: top-dose activity change, negative = inhibition, most hits filed as inhibitors; calls by dose curve; tested in A549 cells; further: potency means the concentration at half of the fitted maximal effect; nearly all actives have a fitted effect of over 30% in size
HCMV antiviral – qHTS Assay for inhibitors of the human cytomegalovirus (HCMV); activity change, negative = inhibition, % at 57.5 µM; HFF cells, HCMV-luciferase reporter, 72 h; active compounds read low; actives 4.5% (n = 410,000); in the data active means activity change below about -60%; inconclusive means no clear call, values can overlap the other calls; inactive means above about -39%
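Cell-based, HFFs, 1000 cells/well, 16 h 37C; cpds in DMSO + HCMV-luc, MOI 1 PFU/cell; 72 h 37C; OneGlo luminescence after 5 min RT; norm. to buffer vs Salinomycin 10uM.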
Lassa entry inh – qHTS for Inhibitors of binding or entry into cells for Lassa Virus. Lassa virus pseudotype entry inhibition, cell reporter. Potency, µM (series often up to 37.9 µM), for inactives: at the highest dose activity change, negative = inhibition, actives largely listed as inhibitors. actives 1.2% (n = 300,000); calls by dose curve; tested in HEK293 cells; further: potency means the concentration at half of the fitted maximal effect; nearly all actives have a fitted effect of over 50% in size
Starred values were filed as active, the others as inactive; i = inactive; ? = inconclusive; · = not tested or not shown; ! = a repeat was not active; [ ] = remark or other dose. Compounds with a hit are over-represented: about 6.5% of the library has one in this group of screens. On the % scale 0 is the no-effect control and ±100 the full control effect.

SMILES	MARV entry inh	FMDV antiviral	Vaccinia mCherry	Vaccinia Venus	HCMV antiviral	Lassa entry inh
Cc1cc(-c2ccc(S(=O)(=O)Nc3ccc(Br)c(C)c3)s2)on1	·	13%	-8%	?	0	-9%[46.1 µM]
COc1ccccc1NC(=O)C1=C(C)Nc2nc(SCc3ccccc3)nn2C1c1cccc(O)c1 (configuration not stated)	-16%[46.1 µM]	-24%	-13%	-11%	1	?
Cn1cc(Cl)nc1[C@@H](O)c1ccccc1	28%	·	·	·	·	·
CCC(=O)C1=C(c2ccc(OC)c(OC)c2)N(C(=O)CC)n2c(nnc2-c2ccc(C)cc2)S1	·	-11%	-4%	-6%	34	?
CCOC(=O)CCCCCN1C(=O)c2cccc3cccc(c23)C1=O	·	-3%	·	·	-100*	·
Cc1ccc(C(=O)OCC(=O)Nc2ccccc2)cc1NC(=O)c1ccco1	1%	23%	·	·	-7	6%
CC(=O)c1cc(-c2ccc(F)cc2)n(CCC(=O)Nc2nc3ccc(C)cc3s2)c1C	·	-29%	-26%	-24%	0	?
c1ccc(N(c2ccccc2)c2nc(N3CCCC3)nc(-n3ccnc3)n2)cc1	?	?	·	·	-66*	1.6µM*
COc1ccc(-[n+]2c(C)cc(/C=C3\Sc4ccccc4N3C)cc2C)cc1	·	?	·	·	-99*	·
Nc1ccc(Nc2nc(-c3cc4ccccc4oc3=O)cs2)cc1	?	0%	?	-15%	-61*	?
Cc1ccc(N/C=C/C(=O)c2ccc(C)cc2)cc1	?	4%	-10%	-5%	51	-28%
CCOc1ccccc1Nc1sc(C(=O)c2ccc(Cl)cc2)c(N)c1C(=O)NCCc1ccccc1	·	-9%	-16%	-7%	18	2%[46.1 µM]
CCCCCCCCCCCCCCCC[n+]1ccc(CC(O)c2c(C)[nH]c3ccccc23)c2ccccc21 (configuration not stated)	·	·	i	i	·	·
O=[N+]([O-])c1cc(S(=O)(=O)C(F)(F)F)ccc1Sc1nc2ccccc2s1	?	?	·	-9%	99	?
CSc1ccc2c(c1)C(N1CCN(C)CC1)Cc1ccc(F)cc1S2 (configuration not stated)	·	-22%	·	·	-10	·
Cc1ccc(-c2ccccc2[C@@H]2C[C@H]3CN(C)C(=O)[C@]34CCCN24)o1	8%[46.1 µM]	-11%	-19%	-12%	40	-14%
CCOc1cc(/C=N/Nc2cc(C)nc(-n3nc(C)cc3C)n2)ccc1O	·	?	·	·	-78*	·
COc1cccc(C(=O)Nc2ccc(Cl)c(-c3nc4ccccc4[nH]3)c2)c1	?	?	-22%	?	-89*	?
Cc1ccc(-n2ncc3c(N4CCCCCC4)ncnc32)cc1	·	20µM*	-8%	6%	-99*	?
Cc1cccc(CN2CCN(C(=O)Cc3ccccc3)CC2)c1	14%[46.1 µM]	-14%	?	-5%	25	4%[46.1 µM]
Cc1cccc(OCC(=O)Nc2ccc3c(c2)nc(CN2CCCCC2)n3C)c1	?	13µM*	-9%	-31%	?	?
CC(=O)CC(c1ccccc1)c1c(O)c2ccccc2oc1=O (configuration not stated)	·	-6%	-14%	-15%	-14	·
COc1ccc(N2C(=O)CN(Cc3ccc(OC)c(OC)c3)C2=S)cc1	-8%[46.1 µM]	-21%	i	-5%	-81*	?
O=C(NCc1ccccc1)c1ccc(CSc2nc3cccnc3n2Cc2cccc(F)c2)cc1	·	0%	-24%	-2%	-67*	?
O=C(C[N+]12CN3CN(CN(C3)C1)C2)c1ccc(I)cc1	·	·	i	-18%	·	·
SMILES	MARV entry inh	FMDV antiviral	Vaccinia mCherry	Vaccinia Venus	HCMV antiviral	Lassa entry inh
CCN(C(=O)CSc1nnc(NCc2ccccc2)s1)C1CCS(=O)(=O)C1 (configuration not stated)	12%	3%	·	·	-74*	5%
CCCN1C(=O)C(=O)c2cc(C)ccc21	·	19%	i	-3%	-39	·
COc1ccc2c(C)cc(=O)oc2c1	·	-22%	-1%	-11%	-102*	·
COc1ccc(N(CC(=O)Nc2ccccc2OC)S(=O)(=O)c2ccc(NC(C)=O)cc2)cc1	?	0%	-26%	?	?	3.2µM*
Brc1ccc2[nH]c3nc(SCCN4CCOCC4)nnc3c2c1	?	?	-4%	-15%	4	0.5µM*
Cc1ccc(-c2nc(Nc3cccc(O)c3)c3ccccc3n2)cc1	·	-24%	·	·	?	·
COc1ccc(-n2nc(C)c3c(C(F)(F)F)cc(-c4cccnc4)nc32)cc1	2%[46.1 µM]	-8%	-15%	-7%	-73*	-5%[46.1 µM]
O=C(O)CSc1nnc(-c2cccc(S(=O)(=O)N3CCCCC3)c2)o1	18%[46.1 µM]	-9%	9%	-3%	7	5%
O=C(Nc1cccc(F)c1)C1CCN(S(=O)(=O)c2cccc3nonc23)CC1	-19%[46.1 µM]	?	15%	-7%	-7	1%
Cc1c(Cl)cccc1NS(=O)(=O)c1ccc(NS(=O)(=O)c2ccc3c(c2)OCCO3)cc1	1%[46.1 µM]	3%	3%	-6%	-106*	-11%[46.1 µM]
COc1ccc2nc(C)cc(N/N=C/c3cccc(OC)c3O)c2c1	?	7%	1µM*	?	-7	?
CN1CC(C(=O)c2ccc([N+](=O)[O-])cc2)C(c2ccc(Cl)cc2)C1 (configuration not stated)	-23%[46.1 µM]	-18%	?	-12%	-64*	4%
OC(COCC(F)(F)C(F)(F)C(F)(F)C(F)F)Cn1c2ccc(Cl)cc2c2cc(Cl)ccc21 (configuration not stated)	?	?	?	11µM*	·	?
CC(=O)NC1CC2CCCC(C1)N2Cc1ccc(C)cc1 (configuration not stated)	·	-10%	·	·	-11	·
CCOc1ccc(C2Nc3ccccc3-c3nnc(SCc4ccccc4)nc3O2)cc1OC (configuration not stated)	8%[46.1 µM]	26%	2%	-9%	27	6%[46.1 µM]
CN(C)/C=C(/C(=O)c1ccc(Cl)c(Cl)c1)S(C)(=O)=O	-5%[46.1 µM]	-13%	i	-14%	-4	20%[46.1 µM]
